According to PubChem BioAssay (NCI):
Compounds without any hit were thinned out: in the full panel of roughly 79,000, 15% have a hit. Active and inactive are the calls of the source. No stated cut-off is given here; in the data, active means growth inhibition above about 70%; inactive means the rest.

How the values were obtained:
[1] = NCI Yeast Anticancer Drug Screen. Data for the wt1 strain (AID 149);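 further: 0% = growth of vehicle-treated wt1 cultures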; details: S. cerevisiae wt1 strain (SPY 50644) growth inhibition, hits give high values
Procedure, shortened: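 wt1 yeast, compound-treated; % growth inhibition vs vehicle control.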

[2] = NCI Yeast Anticancer Drug Screen. Data for the rad50EPP+ strain (AID 151);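 further: 0% = growth of vehicle-treated control cultures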; details: S. cerevisiae rad50 mutant strain, hits give high values
Procedure, shortened: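 In this screen, rad50EPP+ yeast were exposed to compounds. Growth inhibition was scored against vehicle-treated controls.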

[3] = NCI Yeast Anticancer Drug Screen. Data for the mgt1 strain (AID 153); details: S. cerevisiae mgt1 mutant growth inhibition, hits give high values
Procedure, shortened: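 mgt1 strain exposed; growth vs vehicle control recorded as inhibition.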

[4] = NCI Yeast Anticancer Drug Screen. Data for the rad50 strain (AID 155);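 further: 0% = growth of vehicle-only cultures of the same strain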; details: S. cerevisiae rad50 strain growth inhibition, hits give high values
Procedure, shortened: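 Genetically altered yeast (DNA repair pathway); compound treatment; growth inhibition vs vehicle ctrl.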

[5] = NCI Yeast Anticancer Drug Screen. Data for the mec2-1 strain (AID 157); details: S. cerevisiae mec2-1 strain, hits give high values
Procedure, shortened: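 Vehicle-treated cultures served as reference for growth inhibition of compound-exposed mec2-1 yeast.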

[6] = NCI Yeast Anticancer Drug Screen. Data for the rad14 strain (AID 159);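 further: 0% = growth of vehicle-treated control cultures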; details: S. cerevisiae rad14 strain growth inhibition, hits give high values
Procedure, shortened: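 Test compounds were applied to a repair-deficient yeast strain. Its growth was then compared with that of cultures given vehicle alone, and inhibition was expressed relative to those controls.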

[7] = NCI Yeast Anticancer Drug Screen. Data for the sgs1 mgt1 strain (AID 161);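 further: 0% = growth of cultures given vehicle only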; details: S. cerevisiae sgs1 mgt1 strain, hits give high values
Procedure, shortened: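 Genetically altered yeast, compound exposure, growth inhibition relative to vehicle.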

[8] = NCI Yeast Anticancer Drug Screen. Data for the CLN2oe strain (AID 163);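 further: 0% = growth of vehicle-only control cultures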; details: S. cerevisiae CLN2oe strain, hits give high values
Procedure, shortened: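 Inhibition relative to vehicle-treated yeast is reported. Cells: strain with genetic alteration in cell-cycle control, grown with compound.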

[9] = NCI Yeast Anticancer Drug Screen. Data for the cln2 rad14 strain (AID 165);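 further: 0% = growth equal to vehicle treated cultures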; details: S. cerevisiae cln2 rad14 strain, hits give high values
Procedure, shortened: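 Each compound was tested on cln2 rad14 yeast. Inhibition of growth was calculated against vehicle-exposed controls.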

[10] = NCI Yeast Anticancer Drug Screen. Data for the bub3 strain (AID 167); details: S. cerevisiae bub3 mutant strain, hits give high values
Procedure, shortened: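 Yeast carrying a defined mutation is treated with each compound, and growth is compared with that of vehicle-exposed cells to give inhibition.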

[11] = NCI Yeast Anticancer Drug Screen. Data for the wt2 strain (AID 169);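 further: 0% = growth of vehicle-treated yeast cultures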; details: S. cerevisiae wt2 strain growth inhibition, hits give high values
Procedure, shortened: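 Inhibition of yeast growth was determined after compound treatment, normalised to controls receiving only vehicle.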

[12] = NCI Yeast Anticancer Drug Screen. Data for the mlh1 strain (AID 171);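 further: 0% = growth of vehicle-treated control cultures of the same strain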; details: S. cerevisiae mlh1 strain growth inhibition, hits give high values
Procedure, shortened: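 Vehicle-normalised growth inhibition of a repair- or checkpoint-altered yeast strain following compound treatment.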

[13] = NCI Yeast Anticancer Drug Screen. Data for the sgs1 strain (AID 173);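 further: 0% = growth of vehicle-only control cultures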; details: S. cerevisiae sgs1 mutant, hits give high values
Procedure, shortened: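 Screen format: yeast with repair or checkpoint alterations, compound exposure, growth read relative to vehicle.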

[14] = NCI Yeast Anticancer Drug Screen. Data for the mlh1 rad18 strain (AID 175); details: S. cerevisiae mlh1 rad18 strain growth inhibition, hits give high values
Procedure, shortened: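 Vehicle-treated cultures served as the reference for growth inhibition in a yeast strain carrying DNA damage repair alterations exposed to each compound.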

[15] = NCI Yeast Anticancer Drug Screen. Data for the rad18 strain (AID 177); details: S. cerevisiae rad18 mutant growth inhibition, hits give high values
Procedure, shortened: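 Test articles were incubated with altered yeast defective in DNA damage repair. Results are given as inhibition of growth versus vehicle.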

[16] = at 5.0 µM (retest, dose inferred, filed as 0.5)
[17] = at 50.0 µM (retest, dose inferred, filed as 5.0)

Measured: growth inhibition

S=C1NC2=C(CSC/C2=C\c2ccc(Cl)cc2)C(c2ccc(Cl)cc2)N1 (centres undefined)
active: [1]; at 100.0 µM 76% | [3]; at 33.0 µM 72% | [3]; at 100.0 µM 82% | [4]; at 33.0 µM 74% | [4]; [17] 94% | [4]; at 50.0 µM 92.9% | [4]; at 100.0 µM 71% | [5]; [17] 95% | [5]; at 50.0 µM 83.7% | [5]; at 100.0 µM 77% | [6]; at 33.0 µM 71% | [6]; at 100.0 µM 74% | [7]; [17] 92% | [7]; at 50.0 µM 96.5% | [8]; at 100.0 µM 71% | [9]; [17] 92% | [9]; at 50.0 µM 95.2% | [10]; [17] 96% | [10]; at 50.0 µM 94.8% | [10]; at 100.0 µM 77% | [11]; at 100.0 µM 83% | [12]; at 33.0 µM 72% | [12]; at 100.0 µM 75% | [13]; at 33.0 µM 84% | [13]; at 100.0 µM 87% | [14]; [17] 96% | [14]; at 50.0 µM 90.7% | [15]; at 100.0 µM 73%
inactive: [1]; at 1.2 µM 8% | [1]; at 3.7 µM 19% | [1]; at 11.0 µM 24% | [1]; at 33.0 µM 61% | [2]; at 1.2 µM -3% | [2]; at 3.7 µM 12% | [2]; at 11.0 µM 12% | [2]; at 33.0 µM 16% | [2]; at 100.0 µM 9% | [3]; at 1.2 µM 29% | [3]; at 3.7 µM 31% | [3]; at 11.0 µM 44% | [4]; at 1.2 µM 20% | [4]; at 3.7 µM 42% | [4]; [16] -9% | [4]; at 11.0 µM 56% | [5]; at 1.2 µM 0% | [5]; at 3.7 µM -1% | [5]; [16] 5% | [5]; at 11.0 µM 24% | [5]; at 33.0 µM 61% | [6]; at 1.2 µM 11% | [6]; at 3.7 µM 26% | [6]; at 11.0 µM 38% | [7]; [16] 6% | [8]; at 1.2 µM -14% | [8]; at 3.7 µM 14% | [8]; at 11.0 µM 28% | [8]; at 33.0 µM 44% | [9]; [16] 11% | [10]; at 1.2 µM -39% | [10]; at 3.7 µM -7% | [10]; [16] -7% | [10]; at 11.0 µM 16% | [10]; at 33.0 µM 56% | [11]; at 1.2 µM 25% | [11]; at 3.7 µM 31% | [11]; at 11.0 µM 39% | [11]; at 33.0 µM 68% | [12]; at 1.2 µM 3% | [12]; at 3.7 µM 26% | [12]; at 11.0 µM 46% | [13]; at 1.2 µM 42% | [13]; at 3.7 µM 45% | [13]; at 11.0 µM 66% | [14]; [16] 16% | [15]; at 1.2 µM 15% | [15]; at 3.7 µM 25% | [15]; at 11.0 µM 28% | [15]; at 33.0 µM 63%

CN(C)N=Nc1ccc(NC=O)cc1
active: [1]; at 33.0 µM 92% | [1]; at 100.0 µM 99% | [2]; at 33.0 µM 86% | [2]; at 100.0 µM 98% | [3]; at 33.0 µM 88% | [3]; at 100.0 µM 99% | [4]; at 33.0 µM 97% | [4]; at 50.0 µM 89.7% | [4]; at 100.0 µM 99% | [5]; at 33.0 µM 90% | [5]; at 50.0 µM 91.8% | [5]; at 100.0 µM 99% | [6]; at 33.0 µM 77% | [6]; at 100.0 µM 98% | [8]; at 33.0 µM 98% | [8]; at 100.0 µM 99% | [9]; at 50.0 µM 85.2% | [10]; at 33.0 µM 94% | [10]; at 50.0 µM 78.7% | [10]; at 100.0 µM 99% | [11]; at 33.0 µM 96% | [11]; at 100.0 µM 99% | [12]; at 33.0 µM 91% | [12]; at 100.0 µM 99% | [13]; at 33.0 µM 93% | [13]; at 100.0 µM 99% | [14]; at 50.0 µM 87.4% | [15]; at 33.0 µM 98% | [15]; at 100.0 µM 99%
inactive: [1]; at 1.2 µM -2% | [1]; at 3.7 µM 1% | [1]; at 11.0 µM 9% | [2]; at 1.2 µM 11% | [2]; at 3.7 µM 6% | [2]; at 11.0 µM 8% | [3]; at 1.2 µM 20% | [3]; at 3.7 µM 27% | [3]; at 11.0 µM 23% | [4]; at 1.2 µM 5% | [4]; at 3.7 µM 4% | [4]; [16] 23% | [4]; at 11.0 µM 17% | [4]; [17] 67% | [5]; at 1.2 µM 0% | [5]; at 3.7 µM 13% | [5]; [16] 23% | [5]; at 11.0 µM 20% | [5]; [17] 47% | [6]; at 1.2 µM 6% | [6]; at 3.7 µM 3% | [6]; at 11.0 µM 9% | [7]; [16] -7% | [7]; [17] -44% | [7]; at 50.0 µM 66.2% | [8]; at 1.2 µM 31% | [8]; at 3.7 µM 27% | [8]; at 11.0 µM 49% | [9]; [16] -7% | [9]; [17] -19% | [10]; at 1.2 µM 15% | [10]; at 3.7 µM 18% | [10]; [16] -3% | [10]; at 11.0 µM 27% | [10]; [17] -22% | [11]; at 1.2 µM 18% | [11]; at 3.7 µM 9% | [11]; at 11.0 µM 14% | [12]; at 1.2 µM 2% | [12]; at 3.7 µM -7% | [12]; at 11.0 µM 6% | [13]; at 1.2 µM 2% | [13]; at 3.7 µM -5% | [13]; at 11.0 µM 8% | [14]; [16] 32% | [14]; [17] 65% | [15]; at 1.2 µM 19% | [15]; at 3.7 µM 24% | [15]; at 11.0 µM 35%

O=[N+]([O-])c1ccc2nnnn2c1
active: [2]; at 100.0 µM 79% | [4]; [17] 71% | [4]; at 50.0 µM 75.8% | [7]; [17] 86% | [10]; [17] 78% | [13]; at 100.0 µM 72% | [14]; [16] 78% | [14]; [17] 93%
inactive: [1]; at 1.2 µM 1% | [1]; at 3.7 µM 2% | [1]; at 11.0 µM 7% | [1]; at 33.0 µM 11% | [1]; at 100.0 µM 19% | [2]; at 1.2 µM -2% | [2]; at 3.7 µM -1% | [2]; at 11.0 µM 15% | [2]; at 33.0 µM 50% | [3]; at 1.2 µM 0% | [3]; at 3.7 µM 2% | [3]; at 11.0 µM 4% | [3]; at 33.0 µM 23% | [3]; at 100.0 µM 18% | [4]; at 1.2 µM -3% | [4]; at 3.7 µM -1% | [4]; [16] 10% | [4]; at 11.0 µM 3% | [4]; at 33.0 µM 10% | [4]; at 100.0 µM 21% | [5]; at 1.2 µM -1% | [5]; at 3.7 µM 2% | [5]; [16] 3% | [5]; at 11.0 µM 4% | [5]; at 33.0 µM 12% | [5]; [17] 23% | [5]; at 50.0 µM 43.9% | [5]; at 100.0 µM 43% | [6]; at 1.2 µM -1% | [6]; at 3.7 µM 0% | [6]; at 11.0 µM 5% | [6]; at 33.0 µM 10% | [6]; at 100.0 µM 30% | [7]; [16] 29% | [7]; at 50.0 µM 60.8% | [8]; at 1.2 µM -5% | [8]; at 3.7 µM 1% | [8]; at 11.0 µM -1% | [8]; at 33.0 µM -7% | [8]; at 100.0 µM 1% | [9]; [16] 2% | [9]; [17] 28% | [9]; at 50.0 µM 29.9% | [10]; at 1.2 µM -3% | [10]; at 3.7 µM -1% | [10]; [16] 21% | [10]; at 11.0 µM 1% | [10]; at 33.0 µM 3% | [10]; at 50.0 µM 34% | [10]; at 100.0 µM 21% | [11]; at 1.2 µM 0% | [11]; at 3.7 µM 1% | [11]; at 11.0 µM 7% | [11]; at 33.0 µM 14% | [11]; at 100.0 µM 25% | [12]; at 1.2 µM 0% | [12]; at 3.7 µM 1% | [12]; at 11.0 µM 4% | [12]; at 33.0 µM 14% | [12]; at 100.0 µM 34% | [13]; at 1.2 µM 1% | [13]; at 3.7 µM 7% | [13]; at 11.0 µM 15% | [13]; at 33.0 µM 30% | [14]; at 50.0 µM 61.8% | [15]; at 1.2 µM 1% | [15]; at 3.7 µM 2% | [15]; at 11.0 µM -2% | [15]; at 33.0 µM 25% | [15]; at 100.0 µM 55%
